Screening data deposited in PubChem by National Center for Advancing Translational Sciences (NCATS).
TSG101-PTAP inh = blocks PTAP/TSG101 interaction to inhibit HIV-1 budding; Q99816; Fluorescence polarization, FITC-PTAP peptide / Tsg101 binding; Potency, µM (series often up to 115 µM), for inactives: top-dose activity change, negative = inhibition, usual class: inhibitors; 340,000 tested, under 10 active; AID 493005; active means well fitted inhibition curve with a large enough effect in the main read-out, with a control signal flat, not every such curve was filed as active; inconclusive means small, poorly fitted or top-dose-only effect, or effect the other way, or a change in a side signal; inactive means no such curve, though single readings can be large or run the other way; further: % of control where 0% means no effect
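FP read-out: FITC-PTAP peptide, 50 nM final, binding Tsg101 binding domain, 10 uM final; 20 min, r.t.; 10 mM HEPES pH 7.5, 0.15 M NaCl, 0.01% Tween 20, 3 mM EDTA, 0.1 mM TCEP.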
VDR inh = inhibitors of human vitamin D receptor | 0.93% of 400,000 active | AID 504847 | P11473 | VDR-SRC2-3 peptide fluorescence polarization, 2 h | Potency, µM, for inactives: max response, negative = inhibition, hits mostly inhibitors; further: on the % scale 0 is the no-effect control and ±100 the full control effect
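Two reagent solutions held at 4 deg C in the dark were dispensed, compounds pinned at 23 nl, and the mixture incubated 2 h at room temperature. Read-out: fluorescence polarization of VDR–SRC2-3 peptide binding.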
USP1-UAF1 inh = USP1/UAF1 (human) deubiquitinase inhibition; O94782; recombinant USP1/UAF1, Ub-Rhodamine cleavage fluorescence; Potency, µM (titrated, usually from 57.1 µM), for inactives: top-dose activity change, negative = inhibition, hits mostly inhibitors; 0.23% of 390,000 active; AID 743255; further: on the % scale 0 is the no-effect control and ±100 the full control effect; nearly all actives have a fitted effect of over 60% in size
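USP1/UAF1 complex at 1 nM was preincubated with compound for 15 min at room temperature, then Ub-Rho substrate (150nM final) was added. Fluorescence (480/540 nm) was read kinetically, 6 reads every 60 seconds.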
KAT2A inh = inhibitors of human GCN5L2 histone acetyltransferase; GCN5L2 HAT assay, ThioGlo1 CoA-SH fluorescence; Q92830; Potency, µM (highest dose often 58.9 µM), without a hit: at the highest dose activity change, negative = inhibition, most hits filed as inhibitors; 0.21% of 390,000 active; further: on the % scale 0 is the no-effect control and ±100 the full control effect
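Free CoA generated was detected with ThioGlo1 (50uM) fluorescence at Ex340nm/Em540nm, read immediately and after 20 min at room temperature. Enzyme, 20 nM in HEPES pH 7.5 buffer, saw compounds 15 min before adding 75uM H3(1-25) peptide and 70uM acetyl-CoA.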
PLK1 PBD block = inhibitors of human PLK1 polo-box domain binding. P53350. Plk1 PBD binding of FITC phosphopeptide, fluorescence polarization. Potency, µM, for inactives: max response, negative = inhibition, hits mostly inhibitors. 2.8% of 360,000 active. AID 720504; further: series mostly up to about 57 µM; on the % scale 0 is the no-effect control and ±100 the full control effect; nearly all actives have a fitted effect of over 65% in size
Target sequence (P53350 whole entry, looked up, the tested form may be a part): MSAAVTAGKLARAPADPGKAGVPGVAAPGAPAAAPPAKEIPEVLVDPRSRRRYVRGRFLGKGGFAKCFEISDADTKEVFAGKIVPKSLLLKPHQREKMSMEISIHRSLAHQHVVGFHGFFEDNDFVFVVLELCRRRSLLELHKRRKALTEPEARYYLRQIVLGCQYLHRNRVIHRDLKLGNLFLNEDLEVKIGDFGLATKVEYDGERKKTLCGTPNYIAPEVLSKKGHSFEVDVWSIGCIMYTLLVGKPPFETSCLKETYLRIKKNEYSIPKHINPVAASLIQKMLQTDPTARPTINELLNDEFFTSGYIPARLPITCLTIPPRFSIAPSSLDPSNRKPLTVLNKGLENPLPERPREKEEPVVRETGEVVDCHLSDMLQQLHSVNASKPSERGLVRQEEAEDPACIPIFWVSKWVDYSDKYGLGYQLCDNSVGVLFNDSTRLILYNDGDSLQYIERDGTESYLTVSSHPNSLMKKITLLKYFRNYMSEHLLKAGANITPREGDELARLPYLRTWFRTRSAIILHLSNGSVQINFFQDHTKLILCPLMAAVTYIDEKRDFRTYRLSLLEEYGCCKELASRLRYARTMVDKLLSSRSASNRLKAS
Active calls of the source: *; u = inconclusive; x = no result given. The list is not random: actives were taken first. Their share in the collection is about 3%. Unless noted, the call rests on the fitted dose curve; in most records, active means well fitted curve in the direction sought with a large enough effect; inconclusive means small, poorly fitted or top-dose-only effect, or another doubt; inactive means no such curve, though single readings can be large; an effect the other way counts as inactive or inconclusive. Potency means the concentration at half of the fitted maximal effect.

SMILES | TSG101-PTAP inh | VDR inh | USP1-UAF1 inh | KAT2A inh | PLK1 PBD block
CCOc1ccc(OCC)c(NC(=O)CN2CCN(C(=O)c3ccco3)CC2)c1 | 1.7% | -17.1% | 5.0% | -3.4% | 21.2µM*
Cn1c(N)c(C(=O)CSc2ncn[nH]2)c(=O)n(C)c1=O | 0.0% | -18.1% | -4.4% | -25.5% | -9.5%
N#C/C(=C\c1ccncc1)C(N)=O | -6.0% | 7.5% | -19.4% | 1.0% | -3.3%
CC(=O)N(c1ccccc1C)C1CCCC1 | -1.4% | -11.7% | -15.6% | -3.6% | 2.6%
CCCC(O)(CCC)C(=O)NN1CCCCC1 | -5.8% | 79.4µM* | -9.6% | -11.5% | 18.9µM*
COc1ccc(CCN(C)C2CCCN(S(=O)(=O)c3ccc(C)cc3)C2)cc1OC (stereo unspecified) | 1.4% | 6.2% | -10.6% | 3.7% | 0.8%
COc1cc(C(=O)ON=C2C(C)=CC(=O)C=C2C)cc(OC)c1OC | -5.4% | 89.1µM* | -11.8% | -23.1% | u
COCCNC(=S)Nc1ccc([N+](=O)[O-])cc1C | -2.3% | -0.6% | -20.5% | -14.0% | 0.9%
CC(C)C(C(=O)O)N1C(=O)/C(=C/c2ccc(Br)cc2)SC1=S (stereo unspecified) | x | 5.01µM* | x | u | x
CN=c1sc2c(n1C)C(=O)c1ccccc1C2=O | -2.7% | u | 15.8µM* | x | -24.7%
CCOc1cc(Br)cc(C2NC(=O)c3c(sc4c3CCN(C)C4)N2)c1O (stereo unspecified) | x | -1.1% | -25.4% | -0.7% | x
Cc1cc(NC(=O)CSc2nnnn2-c2ccc(C(C)C)cc2)no1 | 5.2% | -29.7% | -17.6% | -7.9% | 26.7µM*
O=C(Nc1cccc(F)c1)C1CC(=O)N(c2ccc(Cl)cc2)C1 (stereo unspecified) | -8.0% | 9.5% | -19.6% | -13.0% | u
CC(C)(C)C(=O)C(Cl)C(=O)Nc1ccccc1 (stereo unspecified) | -6.6% | 20µM* | -13.9% | -23.7% | 10.6µM*
O=c1c(-c2cc(F)cc(F)c2)nc2cncnc2n1-c1ccccc1 | x | -1.9% | x | -7.3% | x
Cc1ccc(Cc2c[nH]c(=S)s2)cc1 | 0.4% | -14.9% | -4.0% | -22.4% | 6.7µM*
CC(=O)c1cc(CC=C(C)C)c(O)cc1O | -3.5% | 9.8% | -8.9% | -9.9% | 29.9µM*
COc1ccc(-n2sc3c(c2=S)-c2cc(OC)ccc2NC3(C)C)cc1 | 1.2% | 2.4% | -22.9% | -7.3% | 23.8µM*
CN(C)S(=O)(=O)c1cccc(-n2sc3ccccc3c2=O)c1 | -2.7% | 31.6µM* | -5.9% | 1.58µM* | 1.19µM*
COCCCNC(=O)c1cc2cc3cc(OC)ccc3nc2o1 | -1.9% | -21.6% | -25.2% | -28.5% | 21.2µM*
COc1cc(/C=C2/C(=O)N(c3cccc(Br)c3)N=C2C)cc(OC)c1O | -5.8% | u | -4.5% | -26.7% | u
CC(C)CC1NC(C(=O)O)Cc2c1[nH]c1ccccc21 (stereo unspecified) | 0.4% | 19.1% | -16.2% | -2.4% | -0.3%
CC(C)NC(=O)N1CCCC2(CCN(C(=O)c3ccco3)CC2)C1 | x | 1.6% | x | 7.2% | x
O=C(O)Cn1nc(N2CCN(c3ccccc3)CC2)ccc1=O | x | -26.8% | -21.9% | -1.6% | x
CCc1ccc(S(=O)(=O)Nc2cc(SCC(=O)O)c(O)c3ccccc23)cc1 | -0.5% | u | u | -2.6% | 1.19µM*
SMILES | TSG101-PTAP inh | VDR inh | USP1-UAF1 inh | KAT2A inh | PLK1 PBD block
O=C(N/C(=C/c1ccccc1)C(=O)N1CCCCC1)c1ccccc1 | 0.5% | -10.0% | -20.5% | 3.2% | -6.2%
CCCN1C(=O)c2ccccc2NC1c1ccc(OC)c(COc2ccc([N+](=O)[O-])c(C)c2)c1 (stereo unspecified) | x | -11.5% | x | x | x
O=[N+]([O-])c1ccc(S(=O)(=O)NN=CCCc2ccccc2)cc1 | -2.4% | -23.1% | -2.2% | x | u
CCC(C)c1cc([N+](=O)[O-])cc([N+](=O)[O-])c1OC(=O)OC(C)C (stereo unspecified) | x | 11.2µM* | x | 18.4% | x
COc1cccc(C(=O)NC(=S)Nn2cnnc2)c1OC | 0.3% | -0.4% | -15.1% | -8.3% | 23.8µM*
CCOC(=O)CCC(=O)NNC(=O)c1ccc(NC(=O)c2ccccc2)cc1 | -3.8% | -25.3% | -11.7% | -4.9% | 29.9µM*
NNC(=O)CSc1c(-c2ccccc2)c2cc(Cl)ccc2[nH]c1=O | -3.8% | -16.3% | -9.8% | -0.8% | -26.4%
